# Source: ChEMBL document CHEMBL3988442, “University of Dundee, Small-Polar-MMV Screening Library” (2021)
# Molecular target: T1, Methionyl-tRNA synthetase, putative (Leishmania donovani (strain BPK282A1)) (UniProt E9BF75)
# T1 sequence (whole entry): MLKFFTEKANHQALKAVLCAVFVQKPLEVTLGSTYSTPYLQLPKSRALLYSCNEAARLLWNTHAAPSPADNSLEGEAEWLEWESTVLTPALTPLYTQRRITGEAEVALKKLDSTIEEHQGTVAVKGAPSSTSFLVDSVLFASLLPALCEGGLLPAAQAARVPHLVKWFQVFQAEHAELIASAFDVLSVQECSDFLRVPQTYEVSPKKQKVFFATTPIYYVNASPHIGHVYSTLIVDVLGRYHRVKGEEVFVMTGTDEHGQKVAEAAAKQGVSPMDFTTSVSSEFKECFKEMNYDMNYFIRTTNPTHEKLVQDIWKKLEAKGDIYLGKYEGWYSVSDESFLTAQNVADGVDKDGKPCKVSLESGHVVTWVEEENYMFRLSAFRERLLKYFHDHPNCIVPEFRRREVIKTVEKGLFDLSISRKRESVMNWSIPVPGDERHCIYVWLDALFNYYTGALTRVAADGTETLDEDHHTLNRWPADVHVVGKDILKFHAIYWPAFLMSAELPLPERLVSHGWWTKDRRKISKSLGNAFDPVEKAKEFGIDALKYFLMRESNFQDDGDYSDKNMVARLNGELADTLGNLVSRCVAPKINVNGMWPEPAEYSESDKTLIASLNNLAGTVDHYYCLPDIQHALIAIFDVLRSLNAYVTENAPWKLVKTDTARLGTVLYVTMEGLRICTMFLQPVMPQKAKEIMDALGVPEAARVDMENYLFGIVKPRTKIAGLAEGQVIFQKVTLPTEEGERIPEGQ
# Assay: Leishmania donovani Methionine tRNA synthetase (LdMetRS):v7. Dose response assay
# Assay type: functional
# Design: conc 80 nM, time 150 minutes
smiles,measurement,setting,value
CCCCOC(=O)CNc1nc(Nc2ccc(F)c(F)c2)nc2c1cnn2C,PXC50,MAX_EFFECT 18.05225653,< 4
same,PXC50,MAX_EFFECT 18.45493562,< 4
same,PXC50,MAX_EFFECT 25.28301887,< 4
COc1cnc(Nc2ccc(F)c(F)c2)nc1NCCO,PXC50,"BOTTOM 1.119092506, HILLSLOPE 0.867597172, MAX_EFFECT 78.41409692, TOP 85.56949583",5.21
same,PXC50,"BOTTOM 1.563075745, HILLSLOPE 0.960019265, MAX_EFFECT 80.27079304, TOP 89.78065845",4.95
same,PXC50,"BOTTOM 4.457946708, HILLSLOPE 0.924831459, MAX_EFFECT 80.78512397, TOP 87.63131575",5.14
Cc1nc(C)n(CC2CCCN2Cc2nc(C)c3ccccc3n2)n1 (stereo unspecified),PXC50,"BOTTOM 0.925302431, HILLSLOPE 1.017320837, MAX_EFFECT 67.36111111, TOP 99.90284223",4.31
same,PXC50,"BOTTOM 1.588399375, HILLSLOPE 1.270951942, MAX_EFFECT 69.49740035, TOP 100.0",4.3
same,PXC50,"BOTTOM 6.646518839, HILLSLOPE 0.950758055, MAX_EFFECT 62.41610738, TOP 100.0",4.2
COc1ccc(-c2cc(C(F)(F)F)nc(N3CCN(C)CC3)n2)cc1,PXC50,MAX_EFFECT 16.41414141,< 4
same,PXC50,MAX_EFFECT 20.40816327,< 4
Clc1ccccc1CN1CCc2nc(Nc3ccccc3)ncc2C1,PXC50,MAX_EFFECT 23.92344498,< 4
same,PXC50,MAX_EFFECT 25.2285192,< 4
Cc1c(C(=O)NC2CCCC2)ccc2ccc(N3CCN(S(C)(=O)=O)CC3)n12,PXC50,MAX_EFFECT 3.645833333,< 4
same,PXC50,MAX_EFFECT 10.0877193,< 4
CCc1[nH]c2c(CNc3nc(C)cc(NC)n3)cc(C)cc2c1C,PXC50,"BOTTOM 0.67274626, HILLSLOPE 1.539733885, MAX_EFFECT 72.46376812, TOP 100.0",4.25
same,PXC50,"BOTTOM -0.906983609, HILLSLOPE 1.456210781, MAX_EFFECT 70.06802721, TOP 103.3868667",4.22
same,PXC50,MAX_EFFECT 28.19614711,< 4
O=C(O)CC1COCCN1C(=O)C1(c2ccc(Cl)cc2)CCC1 (stereo unspecified),PXC50,MAX_EFFECT 1.360544218,< 4
same,PXC50,MAX_EFFECT 1.449275362,< 4
same,PXC50,MAX_EFFECT 4.378283713,< 4
C[C@@H](CO)Nc1ccnc(Nc2cccc(C(F)(F)F)c2)n1,PXC50,"BOTTOM 1.593845471, HILLSLOPE 0.816282678, MAX_EFFECT 64.11214953, TOP 100.0",4.29
same,PXC50,"BOTTOM 3.003400849, HILLSLOPE 0.886139555, MAX_EFFECT 64.25619835, TOP 100.0",4.3
same,PXC50,"BOTTOM -0.445089983, HILLSLOPE 0.824021196, MAX_EFFECT 60.35242291, TOP 100.0",4.26
Cn1ncc2c(NCCO)nc(Nc3ccc(O)cc3)nc21,PXC50,MAX_EFFECT 7.728337237,< 4
same,PXC50,MAX_EFFECT 8.34914611,< 4
same,PXC50,MAX_EFFECT 13.02428256,< 4
COCCNc1nc(-c2cccnc2)nc2sc(C)c(C)c12,PXC50,"BOTTOM 0.74162584, HILLSLOPE 1.235225767, MAX_EFFECT 62.1761658, TOP 100.0",4.17
same,PXC50,"BOTTOM 1.893882354, HILLSLOPE 1.640156685, MAX_EFFECT 57.9787234, TOP 75.89886764",4.31
Cn1ncc2c(NCC(C)(C)O)nc(Nc3ccc(F)c(F)c3)nc21,PXC50,"BOTTOM 2.756167144, HILLSLOPE 0.998486082, MAX_EFFECT 82.64150943, TOP 95.06215472",4.8
same,PXC50,"BOTTOM -1.483509386, HILLSLOPE 0.96789371, MAX_EFFECT 77.86259542, TOP 87.31089032",4.95
same,PXC50,"BOTTOM -2.002010489, HILLSLOPE 0.709003451, MAX_EFFECT 80.70175439, TOP 108.677252",4.69
COCCN(CC1CC1)c1nc(CCN)nc2sc(C)c(C)c12,PXC50,MAX_EFFECT 32.65306122,< 4
same,PXC50,MAX_EFFECT 36.11111111,< 4
CS(=O)(=O)N1CCN(c2cnc3ncc(C(=O)NC4CCCC4)cn23)CC1,PXC50,MAX_EFFECT 3.624733475,< 4
same,PXC50,MAX_EFFECT 4.761904762,< 4
